BoNT-F LC inh: BoNT/F light chain protease inhibitors, primary screen, biochemical, flow cytometry, MLPCN library. Botulinum neurotoxin type F light chain protease (Clostridium botulinum). Multiplex microsphere protease cleavage assay. inhibition, % at 10 µM. hit rate 0.22% among 360,000. AID 588497, 2011; in the data active = inhibition above about 35%, passing the limit was not always enough; inconclusive = no clear call, values can overlap the other calls
MazF activator: activators of E. coli MazEF toxin-antitoxin RNase, primary screen, biochemical, fluorescence, uHTS | Endoribonuclease toxin MazF (Escherichia coli (strain K12)), P0AE70 | FAM/BHQ RNA-DNA oligo cleavage fluorescence, 5 h | activation, % at 20 µM | hit rate 0.32% among 350,000; in the data active = activation above about 50%
Target sequence (P0AE70 whole entry, looked up): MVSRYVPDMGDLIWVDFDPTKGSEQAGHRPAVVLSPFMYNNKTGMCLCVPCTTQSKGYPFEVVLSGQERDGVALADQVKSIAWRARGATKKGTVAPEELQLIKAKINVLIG
BoNT-A LC inh2: BoNT/A light chain protease inhibitors, primary screen, biochemical, flow cytometry, MLPCN library | AID 588499, 2011 | multiplex microsphere protease substrate cleavage | Botulinum neurotoxin type A light chain protease (Clostridium botulinum A str. ATCC 3502) | inhibition, % at 10 µM | hit rate 0.17% among 360,000
Bead autofluor: counter-screen for toxin protease inhibitors: compound fluorescence; compound autofluorescence counterscreen, microsphere flow cytometry; stronger effect = higher value; fluorescence intensity (no concentration beside the values); hit rate 3.1% among 360,000; AID 624483; in the data active = fluorescence intensity above about 16000; inconclusive = no clear call, values can overlap the other calls
Anthrax LF inh2: Bacillus anthracis LF protease inhibitors, primary screen, biochemical, multiplex microsphere, MLPCN library. Lethal factor (Bacillus anthracis), P15917. hit rate 0.12% among 360,000. inhibition, % at 10 µM. multiplex microsphere protease cleavage assay. AID 588501, 2011
Large screens that a line does not name were inactive. Shown are actives, neighbours in structure and some others; about 3.7% of the full set was active somewhere. Rule as the data show it, unless noted: active = inhibition above about 30%; inconclusive = no clear call, values can overlap the other calls; inactive = below that.

Nc1c(S(=O)(=O)c2ccccc2)c2nc3ccccc3nc2n1/N=C/c1ccco1	BoNT-A LC inh2 inconclusive, Bead autofluor 19798
Cn1nnnc1SCc1ccc(C(=O)Nc2nccs2)cc1	Bead autofluor 24214
CN1CCN(S(=O)(=O)c2ccc(NC(=O)c3cccs3)cc2)CC1	none
Oc1c(C=C2N=c3ccccc3=N2)sc(=S)n1C1CCCCC1	BoNT-A LC inh2 69.8, Anthrax LF inh2 33.0
O=[N+]([O-])c1cc(F)c(N2CCCCC2)cc1N1CCOCC1	none
CC(=O)Nc1ccc(S(=O)(=O)Nc2nnc(C)s2)cc1	none
COc1ccc(CN(C(C)=O)c2cc(C)c([N+](=O)[O-])cc2OC)cc1OC	none
COc1ccc(C(=O)Nc2ccc(S(=O)(=O)N3CCc4ccccc43)cc2)cc1	Bead autofluor 16637
Cc1cc(NC(=O)c2cccnc2)ccc1NC(=O)c1ccco1	Bead autofluor 22536
c1ccc2c(c1)oc1c(N3CCOCC3)ncnc12	none
Brc1cccc(-c2cnc3n2CCCCC3)c1	none
CCOc1cc(C(=S)N2CCOCC2)cc(Br)c1OS(=O)(=O)c1ccccc1	none
COc1ccc(-c2noc(-c3cccs3)n2)cc1OC	none
N#Cc1cc2c(nc1SCC(=O)Nc1nccs1)CCCCC2	Bead autofluor 20116
O=C(NCCCn1ccnc1)c1cc2c(s1)CCCCC2	Bead autofluor 25451
Cc1cc2cc(CNC(=O)c3cccc([N+](=O)[O-])c3)ccc2n1C	none
CCc1nnc2sc(-c3cc(-c4ccccc4)nc4ccccc34)nn12	Bead autofluor 19922
Cc1ccccc1OCC(=O)NNC(=O)c1ccoc1C	none
COc1ccc(C(C(=O)NC2CCCC2)N(C(=O)c2snc(-c3ccc(F)cc3)c2N)c2cccc(F)c2)cc1 (stereo unspecified)	Bead autofluor 23994
CCOC(=O)c1sc(NC(=O)CSc2nnc(C)s2)c(C(=O)OCC)c1C	Bead autofluor 22787
Cc1nn(-c2ccc(N3CCOCC3)nn2)c(C)c1CCC(=O)NCc1ccc(F)cc1	none
CS(=O)(=O)c1ccc(C(=O)NC2CCOC2=O)cc1 (stereo unspecified)	BoNT-A LC inh2 inconclusive, Bead autofluor 21657
CC1(C)CC2(CC(C)(C(=O)CSc3nc4ccccc4s3)OC2=O)C(=O)O1 (stereo unspecified)	BoNT-A LC inh2 inconclusive, Bead autofluor 16350
COc1ccccc1CNC(=O)C(CCSC)NS(=O)(=O)c1ccc2c(c1)oc(=O)n2C (stereo unspecified)	none
FC(F)(F)c1nc2ncc(Cl)cc2[nH]1	Bead autofluor 20866
Cc1ccccc1C(=O)Oc1ccc(Br)cc1C(=S)N1CCCC1	BoNT-A LC inh2 inconclusive, Bead autofluor 22492
COC(=O)/C(=C/c1c[nH]c2ccccc12)NC(C)=O	none
C=CCn1c(SCC(=O)NCCO)nc2sc(C)c(C)c2c1=O	none
CC(=O)Nc1cccc(C(=O)/C=C/c2ccc(N(C)C)cc2)c1	MazF activator 145
O=C(Nc1cccc(O)c1)c1ccc(Br)cc1	Bead autofluor 21990
Cc1ccc(CNC(=O)c2ccc(C)c(S(=O)(=O)N3CCCCC3)c2)cc1	none
Cc1ccc(Nc2c3c(nc4ncnn24)CCC3)cc1	Bead autofluor 23876
CC(=O)Nc1ccc2c(c1)nc(CCNC(=O)c1ccccc1)n2C	none
CCOC(=O)c1c(C)[nH]c(C(C)=NNC(=O)c2cccs2)c1C	none
O=C(Nc1ccc2nsnc2c1)c1ccc2c(c1)OCO2	Bead autofluor 23719
C[C@@H]1CCCCO[C@H](CN(C)C(=O)Nc2ccccc2)[C@@H](C)CN([C@H](C)CO)C(=O)c2cc(NS(=O)(=O)c3cn(C)cn3)ccc2O1	none
CC(C)c1nnc(NC(=O)Cn2nc(-c3ccc4c(c3)OCCO4)ccc2=O)s1	Bead autofluor 17082
Cc1ccc(OCCC(=O)OCC(=O)N2CCN(S(=O)(=O)c3ccc(C)cc3)CC2)cc1	Bead autofluor 26716
O=C(C1CCC(Cn2c(=S)[nH]c3ccccc3c2=O)CC1)N1CCN(c2ccccc2)CC1 (stereo unspecified)	none
OC[C@H]1O[C@H](c2nc(-c3nc(-c4cccc(-n5cccc5)c4)no3)cs2)C[C@@H]1O	none (no result: MazF activator)
CCOc1ccc(N2C(=O)Cc3ccccc3C2=O)cc1	none
CCOC(=O)c1ccc(N/C=C/C(=O)c2ccc(OC)c(OC)c2)cc1	Bead autofluor 19087
O=c1oc(-c2ccco2)nc2c1cnn2-c1ccccc1	none
CCOC(=O)C1=C(C)C(c2ccccc2)NC(=S)N1 (stereo unspecified)	Bead autofluor 18384
O=C(CSc1cccc(C(F)(F)F)c1)Nc1ccc(Cl)cc1Cl	BoNT-A LC inh2 inconclusive, Bead autofluor 19968
O=C1CCN(c2ncccc2[N+](=O)[O-])CC1	none
Cn1cccc1C(=O)OCC(=O)Nc1ccc2c(c1)OCCO2	none
Cc1cc(N2CCCCCC2)nc2ccc(F)cc12	Bead autofluor 19022
COc1ccc(C(O)c2nc(/C=C/c3ccc(C(F)(F)F)cc3)cs2)cc1 (stereo unspecified)	none (no result: MazF activator)
CCCSc1nnc2n(N)c(=O)c3ccccc3n12	Bead autofluor 22548
CSc1cnn(-c2ccccc2)c(=O)c1SC	Bead autofluor 16177
CCN1CCN(C(=O)c2ccc3c(=O)n(Cc4ccccc4OC)c(=S)[nH]c3c2)CC1	Bead autofluor 18735
COc1ccc(OC)c(CN2C(=O)c3ccccc3C2c2nnnn2-c2c(C)cccc2C)c1 (stereo unspecified)	none (no result: MazF activator)
CC1(C(=O)NS(=O)(=O)c2ccc(Cl)cc2)CCN1C(=O)Cc1cccs1 (stereo unspecified)	none (no result: MazF activator)
CC(C)C(=O)NC(Nc1ccccc1F)C(Cl)(Cl)Cl (stereo unspecified)	Bead autofluor 21522
O=C(CCc1nc(-c2ccccc2)no1)NCc1cccnc1	Bead autofluor 23102
O=C(O)C(c1ccccc1)N1C(=O)/C(=C\c2ccc(-c3ccc(Br)cc3)o2)SC1=S (stereo unspecified)	BoNT-A LC inh2 65
O=C(Nc1ccccc1C(=O)Nc1ccccn1)c1ccccc1F	BoNT-F LC inh 45
COc1ccc(N2CC(C(=O)Nc3c(C(N)=O)oc4ccccc34)CC2=O)cc1 (stereo unspecified)	none
COC(=O)c1cc(NC(=O)Nc2cc(OC)ccc2OC)cc(C(=O)OC)c1	Bead autofluor 23932
CCC(C)NC(=O)c1cnn2c1NC(c1ccc3c(c1)OCO3)CC2C(F)(F)F (stereo unspecified)	Bead autofluor 19687

Bioassay records deposited in PubChem by several laboratories.
